# Experimental data: ChEMBL document CHEMBL3988442, “University of Dundee, Small-Polar-MMV Screening Library” (2021)
# For some assays here: Potency and affinity values are given separately.
# Assays:
# Parameters in all cases: scale not given: direction of the effect not stated beside the values
# [1] = target: Protein translocase subunit SecA (Escherichia coli (strain K12)) (UniProt P10408); assay: Assay to Identify E. coli SecA ATPase Inhibitors; format: functional; conditions: 30 µM
# [2] = target: T1, Ubiquitin-activating enzyme e1, putative (Leishmania donovani (strain BPK282A1)) (UniProt E9BSI1); assay: Leishmania donovani Ubiquitin Activating Enzyme (LdE1); format: functional; conditions: 30 µM
# T1 sequence (whole entry): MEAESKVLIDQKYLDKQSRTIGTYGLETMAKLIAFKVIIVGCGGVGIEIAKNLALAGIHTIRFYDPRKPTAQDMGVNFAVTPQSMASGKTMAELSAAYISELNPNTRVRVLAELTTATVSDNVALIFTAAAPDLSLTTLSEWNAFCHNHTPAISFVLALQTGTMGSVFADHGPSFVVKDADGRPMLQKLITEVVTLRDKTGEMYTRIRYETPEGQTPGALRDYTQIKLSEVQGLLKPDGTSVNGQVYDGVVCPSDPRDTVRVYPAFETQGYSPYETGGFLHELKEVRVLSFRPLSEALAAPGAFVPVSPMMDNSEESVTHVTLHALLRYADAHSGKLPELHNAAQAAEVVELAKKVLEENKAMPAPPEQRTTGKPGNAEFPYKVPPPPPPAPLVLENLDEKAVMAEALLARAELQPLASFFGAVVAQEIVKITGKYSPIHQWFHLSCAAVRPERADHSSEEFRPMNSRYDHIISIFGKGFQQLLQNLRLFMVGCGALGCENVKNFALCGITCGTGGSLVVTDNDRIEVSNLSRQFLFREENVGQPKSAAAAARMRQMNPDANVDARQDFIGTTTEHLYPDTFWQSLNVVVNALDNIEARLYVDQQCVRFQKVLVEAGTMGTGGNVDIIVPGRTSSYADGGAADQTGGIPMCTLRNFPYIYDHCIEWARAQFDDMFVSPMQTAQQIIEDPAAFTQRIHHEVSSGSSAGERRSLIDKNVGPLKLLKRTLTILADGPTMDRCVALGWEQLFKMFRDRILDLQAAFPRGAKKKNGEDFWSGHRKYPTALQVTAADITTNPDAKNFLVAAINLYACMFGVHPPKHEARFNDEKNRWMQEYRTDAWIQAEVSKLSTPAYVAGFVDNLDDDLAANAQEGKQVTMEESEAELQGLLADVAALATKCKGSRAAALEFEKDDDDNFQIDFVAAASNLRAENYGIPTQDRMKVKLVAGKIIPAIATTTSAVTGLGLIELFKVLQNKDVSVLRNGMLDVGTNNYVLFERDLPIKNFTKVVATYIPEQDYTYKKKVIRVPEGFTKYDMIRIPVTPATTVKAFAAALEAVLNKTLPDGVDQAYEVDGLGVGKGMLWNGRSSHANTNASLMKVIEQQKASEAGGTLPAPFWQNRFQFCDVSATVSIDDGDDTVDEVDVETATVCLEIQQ
# [3] = target: AMP-activated protein kinase, AMPK (Homo sapiens) (UniProt P54646+O43741+P54619+Q9UGJ0+Q9Y478+Q13131+Q9UGI9); assay: AMP-dependent Kinase enzyme assay. An in vitro enzyme assay that detects ADP turnover that is directly proportional to AMPK activity. This uses naive AMPK that is activated during the assay with MK-8722; format: functional; conditions: 30 µM
# [4] = target: Sialic acid-binding Ig-like lectin 9 (Homo sapiens) (UniProt Q9Y336); assay: Hs-Siglec9 ALPHAscreen SOP 20170721; conditions: 10 µM
# Chain of Sialic acid-binding Ig-like lectin 9 (Homo sapiens) (Q9Y336 whole entry): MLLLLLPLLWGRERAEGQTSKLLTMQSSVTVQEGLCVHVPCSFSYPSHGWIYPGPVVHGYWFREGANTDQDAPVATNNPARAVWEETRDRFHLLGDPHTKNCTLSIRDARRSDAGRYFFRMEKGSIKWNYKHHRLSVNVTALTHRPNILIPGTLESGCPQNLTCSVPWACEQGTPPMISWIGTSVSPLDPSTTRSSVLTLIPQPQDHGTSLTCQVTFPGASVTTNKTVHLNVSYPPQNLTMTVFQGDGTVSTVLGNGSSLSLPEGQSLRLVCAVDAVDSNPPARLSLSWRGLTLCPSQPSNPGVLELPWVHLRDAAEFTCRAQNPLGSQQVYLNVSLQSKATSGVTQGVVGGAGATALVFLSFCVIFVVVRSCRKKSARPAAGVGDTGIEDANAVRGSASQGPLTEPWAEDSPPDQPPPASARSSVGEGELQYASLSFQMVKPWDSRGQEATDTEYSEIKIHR
# Trypanosoma cruzi = assay: Trypanosoma cruzi phosphomannomutase and mannose-1-phosphate guanylyltransferase assay; format: functional; conditions: 10 µM
# [5] = target: T2, Arginase-2, mitochondrial (Homo sapiens) (UniProt P78540); assay: in vitro enzyme assay to detect the production of urea directly proportional to the activity of Arginase II; format: functional; conditions: 33.3 µM; further: in the data most compounds retested in dose-response had high values
# T2 sequence (whole entry): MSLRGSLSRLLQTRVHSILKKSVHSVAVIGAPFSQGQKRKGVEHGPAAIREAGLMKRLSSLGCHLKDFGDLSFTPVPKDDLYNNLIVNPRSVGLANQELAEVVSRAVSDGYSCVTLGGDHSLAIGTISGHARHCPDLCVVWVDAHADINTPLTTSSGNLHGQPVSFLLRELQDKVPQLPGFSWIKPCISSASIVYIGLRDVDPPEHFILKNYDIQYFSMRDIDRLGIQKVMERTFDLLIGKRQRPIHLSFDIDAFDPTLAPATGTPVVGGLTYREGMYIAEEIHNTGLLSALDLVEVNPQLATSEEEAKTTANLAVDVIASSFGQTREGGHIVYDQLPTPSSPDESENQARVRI
# [6] = target: T3, Proteasome subunit beta (Trypanosoma cruzi) (UniProt O96673); assay: Trypanosoma cruzi proteasome chymotrypsin-like activity (TcProtChymo) assay.; further: in the data most compounds retested in dose-response had high values; format: functional; conditions: 9.37 µM
# T3 sequence (whole entry): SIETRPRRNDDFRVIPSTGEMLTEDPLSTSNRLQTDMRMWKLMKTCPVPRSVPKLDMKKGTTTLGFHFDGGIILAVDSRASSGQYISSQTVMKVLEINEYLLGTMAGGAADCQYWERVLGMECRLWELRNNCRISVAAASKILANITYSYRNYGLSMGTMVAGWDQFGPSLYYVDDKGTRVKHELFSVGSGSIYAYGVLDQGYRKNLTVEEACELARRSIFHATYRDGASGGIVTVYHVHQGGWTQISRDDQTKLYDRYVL
# Homo sapiens = species on record: Homo sapiens; assay: To identify inhibition of the IFN signalling (Jak-Stat) pathway via expression of an eGFP reporter gene under the control of an IFN-stimulated response element (ISRE) containing MxA promoter.; format: functional; conditions: 30 µM
# [7] = target: T4, Tyrosyl-tRNA synthetase, putative (Trypanosoma cruzi (strain CL Brener)) (UniProt Q4DSP6); assay: Trypanosoma cruzi tyrosyl tRNA synthetase (TcYRS) _High Tyrosine SOP; format: functional; conditions: 30 µM; further: in the data most compounds retested in dose-response had high values
# T4 sequence (whole entry): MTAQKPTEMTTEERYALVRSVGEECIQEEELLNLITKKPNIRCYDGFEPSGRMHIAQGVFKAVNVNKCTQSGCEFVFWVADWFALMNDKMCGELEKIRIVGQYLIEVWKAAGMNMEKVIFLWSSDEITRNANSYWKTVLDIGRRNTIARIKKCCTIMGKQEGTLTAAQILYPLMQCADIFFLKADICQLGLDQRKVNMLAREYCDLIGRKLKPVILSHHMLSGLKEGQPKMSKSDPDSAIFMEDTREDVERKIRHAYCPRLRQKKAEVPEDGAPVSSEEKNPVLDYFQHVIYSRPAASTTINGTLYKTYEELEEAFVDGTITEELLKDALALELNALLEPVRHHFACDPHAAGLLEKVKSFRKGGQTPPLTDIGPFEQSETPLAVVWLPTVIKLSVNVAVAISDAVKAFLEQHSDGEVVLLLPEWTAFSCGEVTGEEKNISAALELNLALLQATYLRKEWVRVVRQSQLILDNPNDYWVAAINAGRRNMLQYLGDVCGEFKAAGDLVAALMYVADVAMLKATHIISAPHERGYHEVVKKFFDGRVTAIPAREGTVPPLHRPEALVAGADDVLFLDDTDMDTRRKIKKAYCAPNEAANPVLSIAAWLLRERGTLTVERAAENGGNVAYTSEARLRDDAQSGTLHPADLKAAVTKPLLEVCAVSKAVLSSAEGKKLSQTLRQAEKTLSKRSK
# [8] = target: T4, Tyrosyl-tRNA synthetase, putative (Trypanosoma cruzi (strain CL Brener)); assay: Trypanosoma cruzi tyrosyl tRNA synthetase (TcYRS) SOP; format: functional; conditions: 30 µM
# [9] = target: Chromo domain-containing protein 1 (Saccharomyces cerevisiae (strain ATCC 204508 / S288c) (Baker's yeast)) (UniProt P32657); assay: ScCHD-1 Enzyme Inhibition Assay; format: functional; conditions: 30 µM; further: in the data most compounds retested in dose-response had high values
# Chain of Chromo domain-containing protein 1 (Saccharomyces cerevisiae (strain ATCC 204508 / S288c) (Baker's yeast)) (P32657 whole entry, the tested form may be a part): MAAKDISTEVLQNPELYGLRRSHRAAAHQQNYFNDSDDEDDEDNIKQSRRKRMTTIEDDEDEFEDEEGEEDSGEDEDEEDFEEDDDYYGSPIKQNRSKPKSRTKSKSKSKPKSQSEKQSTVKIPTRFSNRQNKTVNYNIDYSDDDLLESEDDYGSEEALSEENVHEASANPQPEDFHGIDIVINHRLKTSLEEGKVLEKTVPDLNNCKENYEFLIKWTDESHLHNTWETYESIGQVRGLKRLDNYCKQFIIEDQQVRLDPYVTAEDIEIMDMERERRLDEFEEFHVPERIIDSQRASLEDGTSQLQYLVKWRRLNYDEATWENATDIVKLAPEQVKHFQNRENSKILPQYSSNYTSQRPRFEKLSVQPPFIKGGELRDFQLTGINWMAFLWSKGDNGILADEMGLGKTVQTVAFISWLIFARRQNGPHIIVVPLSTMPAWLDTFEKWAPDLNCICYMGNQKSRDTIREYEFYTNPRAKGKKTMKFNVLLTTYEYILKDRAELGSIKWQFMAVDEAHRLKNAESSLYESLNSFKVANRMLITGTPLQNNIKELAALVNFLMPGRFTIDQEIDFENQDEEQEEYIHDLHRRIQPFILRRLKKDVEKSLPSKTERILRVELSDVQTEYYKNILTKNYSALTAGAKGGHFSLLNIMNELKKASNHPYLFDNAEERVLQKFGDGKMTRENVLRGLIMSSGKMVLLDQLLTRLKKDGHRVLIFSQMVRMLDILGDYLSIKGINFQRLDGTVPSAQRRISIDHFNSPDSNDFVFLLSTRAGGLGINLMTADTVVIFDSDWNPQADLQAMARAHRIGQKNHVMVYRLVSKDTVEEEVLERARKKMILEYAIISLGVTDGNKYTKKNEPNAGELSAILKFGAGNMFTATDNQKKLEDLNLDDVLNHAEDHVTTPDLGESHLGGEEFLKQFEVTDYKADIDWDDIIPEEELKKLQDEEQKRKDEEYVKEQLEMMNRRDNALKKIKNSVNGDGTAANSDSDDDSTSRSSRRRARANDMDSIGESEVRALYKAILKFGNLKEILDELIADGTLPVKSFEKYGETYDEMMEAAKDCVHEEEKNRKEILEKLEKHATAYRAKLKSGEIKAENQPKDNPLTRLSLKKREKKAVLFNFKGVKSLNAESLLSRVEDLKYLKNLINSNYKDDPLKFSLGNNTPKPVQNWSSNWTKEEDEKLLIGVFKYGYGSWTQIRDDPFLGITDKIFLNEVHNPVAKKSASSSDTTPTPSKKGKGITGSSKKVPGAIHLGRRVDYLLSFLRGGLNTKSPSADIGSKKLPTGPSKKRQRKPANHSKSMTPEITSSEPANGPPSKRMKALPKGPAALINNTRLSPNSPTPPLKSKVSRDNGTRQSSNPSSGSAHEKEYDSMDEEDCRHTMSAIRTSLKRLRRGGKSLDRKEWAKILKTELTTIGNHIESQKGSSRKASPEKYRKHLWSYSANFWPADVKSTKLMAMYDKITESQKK
# Chain of Protein translocase subunit SecA (Escherichia coli (strain K12)) (P10408 whole entry): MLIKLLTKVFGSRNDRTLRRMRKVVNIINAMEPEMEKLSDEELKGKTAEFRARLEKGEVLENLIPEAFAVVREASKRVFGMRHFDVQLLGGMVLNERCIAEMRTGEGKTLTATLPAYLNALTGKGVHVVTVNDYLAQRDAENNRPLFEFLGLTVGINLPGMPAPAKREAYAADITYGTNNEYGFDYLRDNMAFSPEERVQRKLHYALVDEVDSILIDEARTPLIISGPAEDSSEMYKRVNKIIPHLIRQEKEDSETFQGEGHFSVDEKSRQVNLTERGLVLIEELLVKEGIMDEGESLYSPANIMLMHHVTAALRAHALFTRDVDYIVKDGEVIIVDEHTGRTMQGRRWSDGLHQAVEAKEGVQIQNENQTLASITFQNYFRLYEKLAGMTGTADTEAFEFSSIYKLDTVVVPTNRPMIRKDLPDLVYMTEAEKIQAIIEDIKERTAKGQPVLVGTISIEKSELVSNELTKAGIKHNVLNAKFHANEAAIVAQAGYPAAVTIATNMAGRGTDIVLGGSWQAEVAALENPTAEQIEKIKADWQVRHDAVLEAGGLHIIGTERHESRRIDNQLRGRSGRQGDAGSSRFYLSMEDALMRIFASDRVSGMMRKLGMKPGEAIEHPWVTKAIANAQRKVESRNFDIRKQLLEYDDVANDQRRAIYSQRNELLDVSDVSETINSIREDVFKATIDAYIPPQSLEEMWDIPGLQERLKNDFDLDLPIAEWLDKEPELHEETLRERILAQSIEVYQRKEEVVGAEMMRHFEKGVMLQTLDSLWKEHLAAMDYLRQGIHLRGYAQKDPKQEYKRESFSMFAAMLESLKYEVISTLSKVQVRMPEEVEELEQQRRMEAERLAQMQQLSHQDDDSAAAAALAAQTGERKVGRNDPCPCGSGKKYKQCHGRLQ
Structure (SMILES),Percent Effect [1] [%],Percent Effect [2] [%],Percent Effect [3] [%],Percent Effect [4] [%],Percent Effect (Trypanosoma cruzi) [%],Percent Effect [5] [%],Percent Effect [6] [%],Percent Effect (Homo sapiens) [%],Percent Effect [7] [%],Percent Effect [8] [%],Percent Effect [9] [%]
CN(C)S(=O)(=O)N1CCN(c2nccc(C(F)(F)F)n2)CC1,-2.09,5.48,8.09,4.91,7.64,0.909,10.5,9.93,5.38,12.5,-3.75
O=C(Cc1cccc(F)c1)N1CCCCC1c1ccn2ccnc2n1 (configuration not stated),-5.83,-4.05,14.6,3.14,-3.16,-4.41,5.3,10.2,-4.3,-9.09,-10.5
CCCS(=O)(=O)NCc1cccnc1OCC,0.771,2.6,-1.14,3.55,1.28,-5.52,6.32,13.3,1.07,-1.24,-7.12
CN1CCN(c2nc(O)c3c(-c4ccccn4)ccnc3n2)CC1,-4.77,0,6.93,2.2,-2.24,-7.1,18.1,-16.4,6.38,10.4,-7.72
CCc1ncnc2c1CCN(C(=O)Cc1ccccn1)CC2,-1.33,4,-1.05,1.52,-0.786,-9.33,11.8,12.9,1.06,-5.13,-2.69
CNS(=O)(=O)c1ccc(C(=O)NC2CCOc3ccccc32)o1 (configuration not stated),-5.29,18.4,0.291,1.37,0.682,-3.55,11.8,17.5,2.13,18.2,-7.69
CC(C)N(C)Cc1nnc2n1CCCN(C(=O)c1ccco1)C2,-1.99,10.4,3.35,2.67,1.08,13.6,14.3,24.5,7.41,14.1,-7.03
CCN1CCCN(C(=O)c2cnc(OC(C)C)c(Cl)c2)CC1,-2.83,-8.22,9.83,-2.64,-15.9,-1.2,3.68,6.45,1.04,-30.9,1.65
COc1cc(CNC(=O)c2c(C)noc2C(C)C)ccn1,-2.87,26,-8.18,3.15,3.75,3.92,10.8,9.63,10.7,21.9,-10.2
Cc1cnn(CC2CCCN2Cc2nc3ccccc3nc2C)c1 (configuration not stated),-2.22,0,0.154,1.31,4.41,1.47,10.4,9.09,0,7.06,-12.8
CC(NC(=O)N1CCC(n2cncn2)CC1)c1ccc(F)cc1F (configuration not stated),-3.51,12.7,-2.69,7.75,-0.0944,-1.14,8.6,8.31,5.42,13.9,-5.72
O=C(Cc1ccc2c(c1)OCCO2)NC1CCCC1,-5.5,18.2,2.67,-8.79,-11.2,-2.85,5.74,32.2,1.94,7.32,-5.69
CC(=O)N1CCCN(C(=O)NCc2cc[nH]n2)CC1,-8.38,13.2,-10.6,1.18,11.1,1.08,14.6,1,11.3,23.5,-8.49
CNS(=O)(=O)Cc1ccc(CNC(=O)c2ccc(C)[nH]c2=O)cc1,-4.48,28.6,-2.88,7.58,6.37,-1.07,5.91,-2.15,10.7,26.8,-6.56
O=C(NCCC(=O)N1CCCc2ccccc21)c1c(O)cc(F)cc1F,-5.79,10.4,-0.269,9.22,6.95,-1.47,11.1,22.7,-0.952,-49.4,-16.6
CCOC(=O)c1sc2ccsc2c1CNC(=O)CC,-4.75,16.2,-8.58,18.5,7.15,-0.185,1.44,19,4.95,13.4,38.4
COc1ccccc1Oc1ncccc1CNC(=O)C(C)N1CCCC1 (configuration not stated),-3.48,12.5,-6.43,29.1,3.4,50.3,11.8,-6.43,4.21,12.8,-9.98
Fc1ccc2c(c1)C(NCc1nnc3n1CCCCC3)CCCO2 (configuration not stated),-2.96,8.11,-2.29,19.3,7.92,23.1,-1.12,0.659,2.15,8.64,-12.5
CCNC(=O)CN1CCCN(C(=O)C2CCCc3[nH]ncc32)CC1 (configuration not stated),-3.9,8.11,-2.94,6.84,1.66,5.21,5.75,-11.9,3.23,8.64,-4.21
Cc1nc(C)n(CC2CCCN2Cc2nc(-c3cccs3)no2)n1 (configuration not stated),-2.92,-7.89,1.44,6.54,-0.188,2.3,6.85,17.8,5.39,12.2,1.98
Cc1nccn1CC1CCCN1S(=O)(=O)Cc1ccon1 (configuration not stated),-1.65,20.2,-1.52,-6.85,3.68,-6.84,14,7.78,5.42,3.8,-7.21
CC(C)c1nnc2n1CCN(C(=O)c1ccc(-n3cnnc3)cc1)C2,-9.19,-10.4,-7.99,-9.83,8.13,-7.79,13.5,0.957,5.71,18.8,-23.7
